Pol eta inh-1: DNA polymerase eta (human) inhibition | Q9Y253 | hit rate 1.2% among 390,000 | recombinant Pol eta, fluorescent DNA replication assay | Potency, µM (top dose mostly 114 µM), actives largely listed as inhibitors
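Fluorescent replication assay: 50 nM final substrate added after a 15 min room-temperature compound preincubation with 10 nM enzyme. Signal taken at 0 min and again at 10 min.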
PI5P4K alpha inh: inhibitors of human PI5P4K alpha. P48426. PI5P4Kalpha enzyme, ADP-Glo luminescence, 60 min; hits give low values. max response, %. hit rate 1.2% among 330,000; active = max response of -50% or lower; inconclusive = between -30% and -50%; inactive = -30% or higher; note: value at the top dose of about 77 µM
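Single end-point luminescence (ADP-Glo) quantified ADP from PI5P4Kalpha turnover; ATP 5 microM final, 1 h at RT, 0.1% CHAPS and 0.28 mM EGTA in HEPES pH 7.4.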
Pol kappa inh-1: inhibitors of human DNA polymerase kappa; hit rate 0.53% among 400,000; Potency, µM (top dose mostly 107 µM), actives largely listed as inhibitors; Q9UBT6; purified Pol kappa, fluorescent DNA synthesis assay, 10 min
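Kinetic fluorescence screen: compound preincubated 15 min RT with 10 nM enzyme; 50 nM substrate (final) initiates; reads at 0/10 min.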
Pol beta inh: DNA polymerase beta (human) inhibition | P06746 | Potency, µM (top dose mostly 114 µM), most hits filed as inhibitors | Pol beta primer extension/strand displacement, fluorescence kinetic | hit rate 1.3% among 340,000
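Pol beta (10 nM) and compounds were preincubated 15 min at room temperature, then 50 nM substrate (final) started primer extension/strand displacement. Reads were taken at 0 and 10 min; concentration-response data were fitted to a four-parameter Hill equation.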
WRN helicase inh-1: inhibitors of human WRN helicase; Potency, µM (top dose mostly 114 µM), actives largely listed as inhibitors; AID 651768; hit rate 0.46% among 360,000; WRN helicase unwinding, fluorescent forked duplex, kinetic; note: nearly all actives have a fitted effect of over 55% in size
Target sequence (Q14191 whole entry, looked up): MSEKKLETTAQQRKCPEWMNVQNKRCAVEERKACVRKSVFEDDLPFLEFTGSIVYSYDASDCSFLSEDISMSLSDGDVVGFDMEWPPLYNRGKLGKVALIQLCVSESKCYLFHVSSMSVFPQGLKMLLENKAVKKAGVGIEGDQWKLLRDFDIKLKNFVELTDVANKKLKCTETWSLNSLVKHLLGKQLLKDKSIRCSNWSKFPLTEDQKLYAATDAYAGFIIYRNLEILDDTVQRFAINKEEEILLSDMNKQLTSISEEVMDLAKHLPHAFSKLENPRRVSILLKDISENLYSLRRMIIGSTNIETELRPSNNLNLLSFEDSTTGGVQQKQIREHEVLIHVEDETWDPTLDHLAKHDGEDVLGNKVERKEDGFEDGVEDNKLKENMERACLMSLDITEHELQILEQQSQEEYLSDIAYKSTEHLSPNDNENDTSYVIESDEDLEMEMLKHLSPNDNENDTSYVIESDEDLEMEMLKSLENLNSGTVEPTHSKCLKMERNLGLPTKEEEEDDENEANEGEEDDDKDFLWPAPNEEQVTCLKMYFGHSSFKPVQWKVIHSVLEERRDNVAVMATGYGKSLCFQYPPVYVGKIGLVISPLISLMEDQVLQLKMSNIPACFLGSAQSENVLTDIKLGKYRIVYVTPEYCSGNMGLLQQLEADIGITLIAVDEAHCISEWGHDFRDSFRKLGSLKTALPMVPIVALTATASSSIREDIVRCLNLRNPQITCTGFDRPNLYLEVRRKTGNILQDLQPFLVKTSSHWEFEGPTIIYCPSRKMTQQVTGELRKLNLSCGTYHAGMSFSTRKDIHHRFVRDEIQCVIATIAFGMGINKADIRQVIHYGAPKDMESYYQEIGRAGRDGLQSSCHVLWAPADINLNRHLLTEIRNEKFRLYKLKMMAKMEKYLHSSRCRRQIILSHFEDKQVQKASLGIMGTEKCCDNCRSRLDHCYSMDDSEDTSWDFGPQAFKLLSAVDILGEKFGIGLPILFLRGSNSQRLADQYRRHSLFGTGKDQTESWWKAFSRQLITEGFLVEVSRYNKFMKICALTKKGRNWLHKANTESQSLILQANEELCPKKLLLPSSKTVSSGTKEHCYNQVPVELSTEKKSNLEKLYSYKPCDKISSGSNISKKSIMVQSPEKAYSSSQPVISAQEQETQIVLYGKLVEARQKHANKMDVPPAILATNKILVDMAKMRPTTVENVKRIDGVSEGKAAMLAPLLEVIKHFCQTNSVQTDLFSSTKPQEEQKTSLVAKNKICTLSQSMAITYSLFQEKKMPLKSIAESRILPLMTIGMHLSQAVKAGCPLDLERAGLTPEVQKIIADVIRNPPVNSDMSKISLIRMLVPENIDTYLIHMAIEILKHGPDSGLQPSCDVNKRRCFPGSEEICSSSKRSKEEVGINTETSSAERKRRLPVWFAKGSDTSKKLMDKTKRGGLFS
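WRN at 20 nM final preincubated with compound 15 min at room temperature; reaction started with 100 nM fluorophore/quencher forked duplex oligonucleotide and 2 mM ATP final. Unwinding followed kinetically by red fluorescence (ex 525, em 598 nm).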
POLI inh: blocks human DNA polymerase iota activity; Q9UNA4; Pol iota fluorescent replication assay, 10 min; Potency, µM (doses to about 115 µM), actives largely listed as inhibitors; hit rate 1% among 390,000
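Fluorescent replication assay read twice, at 0 min and 10 min after adding 50 nM (final) substrate. Enzyme (10 nM) and compounds were first incubated 15 min at room temperature; enzyme-free buffer wells were negative controls.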
TbPGK inh: TbPGK inhibition, hit validation. TbPGK coupled GAPDH assay, Kinase-Glo luminescence. AID 686980. hit rate 79% among 500. Potency, µM (titrated, usually from 57.5 µM), usual class: inhibitors. shares compounds with Pol kappa inh-1; note: nearly all actives have a fitted effect of over 65% in size
Pol iota confirm: Human Pol iota inhibitor confirmatory assay; shares compounds with Pol kappa inh-1; Pol iota primer extension, TAMRA/BHQ fluorescence; Potency, µM, actives largely listed as inhibitors; hit rate 77% among 1,500; AID 720496
GALK inh confirm: confirmation of human galactokinase (GALK) inhibitors; shares compounds with Pol eta inh-1; purified GALK, Kinase-Glo ATP depletion luminescence; Potency, µM (doses to about 115 µM), actives largely listed as inhibitors; hit rate 70% among 150; AID 2015
GALK redox cs: generates H2O2 by redox cycling, flagging GALK artifacts. shares compounds with Pol eta inh-1. Phenol red-HRP H2O2 redox cycling, absorbance 600 nm. Potency, µM (doses to about 115 µM), actives largely listed as inhibitors. AID 2035. hit rate 40% among 150
HEK293 tox: counter-screen for GALK inhibitors: HEK293 cell cytotoxicity; Potency, µM (titrated, usually from 46.1 µM), hits mostly inhibitors; shares compounds with Pol eta inh-1; HEK-293 viability, ATP luminescence (CellTiter-Glo), 24/48 h; hit rate 10% among 170
Pol kappa inh-2: Pol kappa (human) inhibition, cherry-pick confirmation | shares compounds with Pol eta inh-1 | purified Pol-kappa, fluorescent strand-displacement substrate | Potency, µM, hits mostly inhibitors | hit rate 76% among 920
Pol eta inh-2: Pol eta (human) inhibition, cherry-pick confirmation; shares compounds with Pol eta inh-1; Pol eta primer extension, TAMRA/BHQ fluorescence, 10 min; hit rate 64% among 2,600; AID 720502; Potency, µM, usual class: inhibitors
WRN helicase inh-2: WRN helicase inhibition, cherry-pick retest | shares compounds with WRN helicase inh-1 | WRN helicase DNA unwinding, fluorescence kinetic | Potency, µM (titrated, usually from 57.1 µM), usual class: inhibitors | hit rate 63% among 610 | AID 720497; note: nearly all actives have a fitted effect of over 65% in size
TO DNA binding: counter-screen for WRN helicase inhibitors: DNA binding; shares compounds with WRN helicase inh-1; thiazole orange DNA binding displacement, fluorescence; Potency, µM (top dose mostly 57.1 µM), most hits filed as inhibitors; hit rate 10% among 610;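 note: drop in dye fluorescence marks compound binding to DNA; nearly all actives have a fitted effect of over 60% in size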
BLM counter: blocks human BLM helicase in WRN counterscreen | shares compounds with WRN helicase inh-1 | Recombinant BLM helicase DNA unwinding, red fluorescence | Potency, µM (doses to about 57.1 µM), actives largely listed as inhibitors | hit rate 60% among 610 | AID 720503; note: nearly all actives have a fitted effect of over 60% in size
Hits are given with their value; – = inactive; ? = inconclusive; · = not tested or not shown. Shown are actives, neighbours in structure and some others; about 2.8% of the full set was active somewhere. Unless noted, calls come from the whole dose curve; as a rule, active = well fitted curve in the direction sought with a large enough effect; inconclusive = small, poorly fitted or top-dose-only effect, or another doubt; inactive = no such curve, though single readings can be large; an effect the other way counts as inactive or inconclusive.

SMILES	Pol eta inh-1	PI5P4K alpha inh	Pol kappa inh-1	Pol beta inh	WRN helicase inh-1	POLI inh	TbPGK inh	Pol iota confirm	Pol eta inh-2	WRN helicase inh-2	TO DNA binding	BLM counter	others
Cc1ccc(NC(=O)Cn2c(=O)ccc3cc(S(=O)(=O)N4CCCC4)ccc32)cc1N(C)C	–	·	–	–	·	–	·	·	·	·	·	·
O=C(O)c1ccc(-n2cccc2/C=C2/SC(=O)N(CC(=O)N3CCCC3)C2=O)cc1	1.8µM	-59	7.1µM	2µM	20µM	3.5µM	5.8µM	5.3	6.7	6.8µM	–	3µM
O=C(Nc1ccc(Cl)c(Cl)c1)Nc1nnc(-c2ccncc2)s1	?	–	?	?	?	?	·	?	·	2.7µM	–	1.2µM
CN1CC[C@@]2(CCCN(C(=O)c3cccc(F)c3)C2)C1	·	·	–	·	·	·	·	·	·	·	·	·
Cc1nc2ccn(Cc3ccco3)c(=O)c2cc1C(=O)N1CCN(c2ccccc2F)CC1	–	·	–	–	·	–	·	·	·	·	·	·
CCOC(=O)c1sc(NC(=O)c2ccc3nc[nH]c3c2)nc1C	?	–	–	?	?	?	·	·	?	·	·	·
CCc1ccc(C(=O)c2cn(CC(=O)Nc3cccc(OC)c3)c3ccc(OC)cc3c2=O)cc1	40µM	·	89µM	8.9µM	·	13µM	·	8.4	?	19µM	–	4.3µM
COc1cc(OC)c(NS(=O)(=O)c2ccc3c(c2)NC(=O)CO3)cc1Cl	–	–	–	–	–	–	·	·	·	·	·	·
CC(C)OC(=O)C(C(=O)C(F)(F)F)c1cc(NS(=O)(=O)c2ccc3ccccc3c2)c2ccccc2c1O (stereo unspecified)	?	–	–	–	?	?	·	·	·	·	·	·	GALK inh confirm=?;GALK redox cs=–;HEK293 tox=–
O=C(NCCc1ccc(Cl)cc1)c1ccc(CS(=O)Cc2cccc(Cl)c2)o1 (stereo unspecified)	–	·	–	–	·	–	·	·	·	·	·	·
COCCn1c(=O)c(-c2cccs2)nc2cnc(N(C)C)nc21	·	·	–	·	·	·	·	·	·	·	·	·
O=C1CC(=O)N(Cc2ccco2)C(=O)N1	3.5µM	·	8.9µM	8.9µM	25µM	3.2µM	0.92µM	3.4	5.4	7.6µM	–	4.3µM
COc1cc(/C=C2\CCc3c2nc2ccccc2c3C(=O)O)cc(OC)c1OC	3.2µM	-62	45µM	3.2µM	32µM	10µM	·	21	15	19µM	?	19µM
O=C(O)CC(CCc1ccccc1)OC1OC(CO)C(O)C(O)C1O (stereo unspecified)	0.794µM	-68.0	2µM	0.708µM	?	1.78µM	?	2.67	10.7	1.71µM	–	1.52µM	GALK inh confirm=53µM;GALK redox cs=–;HEK293 tox=–
CC1(C)CC(=O)C2=C(C1)NC(Nc1nc3ccccc3o1)=NC2c1ccccc1Cl (stereo unspecified)	·	·	–	·	·	–	·	·	·	·	·	·	HEK293 tox=–
CC(N)c1csc(Nc2ccc(S(C)(=O)=O)cc2)n1 (stereo unspecified)	·	–	·	·	–	·	·	·	·	·	·	·
O=C1OC(c2cccs2)=N/C1=C/c1ccc(-c2cccc(C(=O)O)c2)o1	14µM	-70	45µM	3.5µM	?	20µM	·	38	27	19µM	?	?
COc1cc(NS(=O)(=O)c2ccc(NC(=S)NC(=O)/C=C/c3ccco3)cc2)ncn1	2.2µM	-56	7.1µM	18µM	14µM	?	4.6µM	17	4.3	15µM	–	15µM
CC(=O)Nc1ccc2nc3c(=O)[nH]c(=O)[nH]c3nc2c1	·	·	28µM	28µM	·	8.9µM	·	12	17	3.8µM	–	1.4µM	Pol kappa inh-2=2.4
O=C1/C(=C/c2ccco2)Cc2ccccc21	–	–	?	?	–	?	·	·	·	·	·	·
COc1ccc(C(=O)CSc2ccc(-c3ccccc3)nn2)cc1	–	–	–	–	–	–	·	·	·	·	·	·
NC1=NC(=O)/C(=C/c2ccc(-c3ccc(S(N)(=O)=O)cc3)o2)S1	22µM	–	79µM	?	35µM	45µM	·	34	54	19µM	–	11µM	Pol kappa inh-2=21
CCOc1cccc(=O)c2c(C)n(CC(=O)c3ccccc3)c(C)c12	–	?	?	?	–	?	·	·	·	·	·	·
CC(=O)Nc1ccc(Nc2nc(C)c([N+](=O)[O-])c(Nc3ccccc3)n2)cc1	–	–	–	–	–	–	·	·	·	·	·	·
O=C(CCN1C(=O)/C(=C/c2ccco2)SC1=S)Nc1ccc(C(=O)O)c(O)c1	4.47µM	-62.6	20µM	?	44.7µM	3.98µM	·	29.9	?	17.1µM	–	21.5µM	Pol kappa inh-2=16.8
COc1cc(-c2nnc(SCc3cc(=O)oc4cc(O)c(O)cc34)o2)cc(OC)c1OC	0.708µM	·	1.12µM	0.891µM	10µM	1.12µM	0.919µM	2.38	1.07	2.41µM	19.2µM	0.961µM
CCOC(=O)C1=C(COC(=O)c2ncc(Cl)c(Cl)c2Cl)NC(=O)NC1C (stereo unspecified)	–	–	–	·	–	–	·	·	·	·	·	·
Cc1c(Br)c(=O)oc2c(Br)c(O)c(O)cc12	3.2µM	-63	22µM	4.5µM	16µM	13µM	6.5µM	24	5.4	3.8µM	?	3.4µM
Cc1cccc(/C=C/c2nc3ccccc3c(=O)[nH]2)c1	–	–	–	–	–	–	·	·	·	·	·	·

Screens: PubChem BioAssay, National Center for Advancing Translational Sciences (NCATS)
